Assay results reported in PubChem BioAssay (Tox21).
Where “and” joins values, the source holds several entries; their conditions need not be identical. Equal entries are not always repeated. Inconclusive results are not listed. Some structures have more than one record in an assay (separate samples or runs), and their calls can disagree. Calls of active or inactive are those of the source. Calls follow the shape of the dose curve; as a rule, active = well fitted curve in the direction sought with a large enough effect in the repeat runs; inconclusive = weak or mixed curves; inactive = no such curve, though single readings can be large; an effect the other way counts as inactive or inconclusive.

How the values were obtained:
[1] = qHTS RealTime-Glo MT Cell Viability Assay in HEK293 cells - 16 hour (AID 1224872); also: nearly all actives have a fitted effect of over 50% in size; as to activity change, negative = cytotoxicity: top concentration of the series differs between compounds
Summary of the method: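 Viability tracked continuously by luminescence as live cells reduce a prosubstrate for NanoLuc; HEK293 cells preincubated 5 h, compound-treated at 37 C, and read at 0, 8, 16, 24, 32 and 40 h.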

[2] = qHTS RealTime-Glo MT Cell Viability Assay in HepG2 cells - 8 hour (AID 1224873); also: nearly all actives have a fitted effect of over 55% in size
Summary of the method: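 Real-time viability: cells seeded at 600 per well together with NanoLuc and cell-permeant prosubstrate, compounds added after 5 h incubation. Luminescence tracked at 0, 8, 16, 24, 32 and 40 h of exposure.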

[3] = qHTS RealTime-Glo MT Cell Viability Assay in HEK293 cells - 40 hour (AID 1224874); conditions: RealTime-Glo luminescence; max response: stronger effect = lower value; also: nearly all actives have a fitted effect of over 50% in size
Summary of the method: (§1)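 Tox21 screen in HEK293 using RealTime-Glo MT chemistry, with cells and reagent co-dispensed. Luminescence proportional to viable cell number was captured at intervals during 40 h compound exposure at 37 C.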

[4] = qHTS RealTime-Glo MT Cell Viability Assay in HepG2 cells - 32 hour (AID 1224877); also: nearly all actives have a fitted effect of over 55% in size
Summary of the method: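 Viability was tracked continuously by NanoLuc luminescence from prosubstrate reduced by living HepG2 cells, at successive time points over 40 h of compound exposure. Cells with reagent were preincubated 5 h at 37 °C before compound addition.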

[5] = A CellTox Green Cytotoxicity Assay to monitor cytotoxicity in HepG2 cells - 24 hour (AID 1224878); also: nearly all actives have a fitted effect of over 45% in size
Summary of the method: (§2)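 Nonlytic assay: viable cells exclude the dye, so fluorescence scales with cell death. HepG2 at 600 cells/well, compounds added after 5 h, signal read across 40 h.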

[6] = A CellTox Green Cytotoxicity Assay to monitor cytotoxicity in HepG2 cells - 40 hour (AID 1224879); also: nearly all actives have a fitted effect of over 40% in size
Summary of the method: as §2

[7] = qHTS RealTime-Glo MT Cell Viability Assay in HEK293 cells - 0 hour (AID 1224880); also: nearly all actives have a fitted effect of over 45% in size; as to activity change, negative = cytotoxicity: top concentration of the series differs between compounds
Summary of the method: as §1

[8] = A CellTox Green Cytotoxicity Assay to monitor cytotoxicity in HEK293 cells - 32 hour (AID 1224881); also: nearly all actives have a fitted effect of over 40% in size
Summary of the method: (§3)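 Seeding of HEK293 cells together with cytotoxicity dye preceded a 5 h incubation at 37 C/5% CO2. Test compounds in DMSO were then added and fluorescence monitored across 40 h.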

[9] = A CellTox Green Cytotoxicity Assay to monitor cytotoxicity in HEK293 cells - 24 hour (AID 1224875); also: nearly all actives have a fitted effect of over 45% in size; as to activity change: series mostly up to about 77 µM
Summary of the method: as §3

[10] = A CellTox Green Cytotoxicity Assay to monitor cytotoxicity in HepG2 cells - 16 hour (AID 1224876); also: nearly all actives have a fitted effect of over 45% in size
Summary of the method: as §2
% is scaled to controls: 0 for no effect and ±100 for the full control effect; potency is read from the fitted curve at half-maximal effect.

CC(=O)Nc1ccc(C(=O)CCl)cc1
active: Potency [3] 21.9 µM
inactive and 21.9 µM (active): Potency [4] | Potency [5]
inactive and 15.5 µM (active): Potency [8]
inactive and 13.8 µM (active): Potency [1]
inactive: Potency [2] | max response [3] 19.7% | Potency [7]
inactive and 19.5 µM (active): Potency [6]

CC(C)(O)CCC(C)(C)O
inactive: Potency [1] | Potency [2] | max response [3] -3.66% | Potency [9] | Potency [10] | Potency [4] | Potency [5] | Potency [6] | Potency [7] | Potency [8]

CCCCCCCCCCCCCCCCCl
inactive: activity change, negative = cytotoxicity [1] 1.99% [at 15.8 µM] | viability change, negative = cytotoxic [2] 0.131% [at 15.8 µM] | max response [3] 0.0293% | activity change [9] 8.22% [at 15.8 µM, stronger effect = higher value] | cytotoxicity increase [10] 3.3% [at 15.8 µM] | activity change, negative = cytotoxic [4] 6.67% [at 15.8 µM] | cytotoxicity [5] 2.62% [at 15.8 µM] | cytotoxicity increase [6] 1.26% [at 15.8 µM] | activity change, negative = cytotoxicity [7] 2.19% [at 15.8 µM] | cytotoxicity increase [8] 8.79% [at 15.8 µM]

CCCCCCC(O)CCCCCCCCCCC(=O)O (stereo not drawn)
inactive: Potency [1] | Potency [2] | max response [3] -19.9% and -13.9% | Potency [9] | Potency [10] | Potency [4] | Potency [5] | Potency [6] | Potency [7] | Potency [8]

CCCCCCCCCCCC[N+](C)(C)C
inactive: Potency [1] | Potency [2] | Potency [9] | Potency [7]
active: Potency [3] 4.35 µM and 9.77 µM | Potency [10] 43.6 µM | Potency [4] 48.9 µM and 49 µM | Potency [5] 54.8 µM and 54.9 µM and 49 µM | Potency [8] 54.8 µM and 17.4 µM and 30.9 µM

O=C(O)c1cc(Cl)cc(Cl)c1
inactive: Potency [1] | Potency [2] | max response [3] 8.11% | Potency [9] | Potency [10] | Potency [5] | Potency [6] | Potency [7] | Potency [8]

CN(C)c1ccc(C(=C2C=CC(=[N+](C)C)C=C2)c2ccccc2)cc1
inactive: Potency [7]
active: Potency [1] 3.01 µM [middle of 4 runs] | Potency [2] 17.4 µM and 21.3 µM and 19 µM | Potency [3] 1.34 µM [middle of 4 runs] | Potency [9] 19.5 µM [middle of 4 runs] | Potency [10] 9.77 µM and 9.52 µM and 7.56 µM | Potency [4] 7.56 µM [middle of 4 runs] | Potency [5] 6.74 µM [middle of 4 runs] | Potency [8] 15.1 µM [middle of 4 runs]

CCC(CO)(CO)COCC(CC)(CO)CO
inactive: Potency [1] | Potency [2] | max response [3] -1.05% | Potency [9] | Potency [10] | Potency [4] | Potency [5] | Potency [7] | Potency [8]

O=C(Oc1ccccc1)c1ccccc1O
inactive: Potency [1] | Potency [2] | max response [3] -18.8% and -3% and 3.05% | Potency [9] | Potency [10] | Potency [4] | Potency [5] | Potency [7] | Potency [8]

Cc1cccc2n[nH]nc12
inactive: Potency [1] | Potency [2] | max response [3] -0.386% | Potency [9] | Potency [4] | Potency [7] | Potency [8]
inactive and 38.9 µM (active): Potency [10] | Potency [5]

CC(=O)OCCOCCOCCOC(C)=O
inactive: Potency [1] | Potency [2] | max response [3] 7.9% and 19.2% | Potency [9] | Potency [4] | Potency [5] | Potency [6] | Potency [7] | Potency [8]

O=c1n(CC2CO2)c(=O)n(CC2CO2)c(=O)n1CC1CO1 (stereo not drawn)
inactive: Potency [1] | Potency [2] | Potency [9] | Potency [4] | Potency [5] | Potency [6] | Potency [7] | Potency [8]
active: Potency [3] 1.37 µM

COC(c1ccccc1)(c1ccccc1)[C@H](Oc1nc(C)cc(C)n1)C(=O)O
inactive: Potency [1] | Potency [2] | max response [3] -3.67% | Potency [9] | Potency [4] | Potency [5] | Potency [6] | Potency [7] | Potency [8]

OCCN1CCNCC1
active: Potency [1] 15.8 µM | Potency [3] 7.9 µM
inactive: Potency [2] | Potency [9] | Potency [10] | Potency [5] | Potency [6] | Potency [7] | Potency [8]

C#CC(C)(CC)OC(=O)c1ccccc1C(=O)O (stereo not drawn)
inactive: Potency [1] | Potency [2] | max response [3] 0.788% | Potency [9] | Potency [10] | Potency [5] | Potency [6] | Potency [7] | Potency [8]

CC(=O)N[C@@H](CS)C(=O)O
inactive: Potency [1] | Potency [2] | max response [3] 3.06% and 6.4% | Potency [9] | Potency [10] | Potency [5] | Potency [6] | Potency [7] | Potency [8]

C=C(C)C(=O)O
inactive: Potency [1] | Potency [2] | max response [3] -0.401% and 9.57% | Potency [9] | Potency [10] | Potency [5] | Potency [6] | Potency [7] | Potency [8]

CC(=O)O[C@]1(C(C)=O)CC[C@H]2[C@@H]3C[C@H](C)C4=CC(=O)CC[C@]4(C)[C@H]3CC[C@@]21C
active: Potency [1] 17.4 µM | Potency [3] 19.5 µM and 9.52 µM | Potency [7] 691 nM and 756 nM
inactive: Potency [2] | Potency [9] | Potency [4] | Potency [5] | Potency [8]

CCc1cc(C(C)(C)C)c(O)c(C(C)(C)C)c1
inactive: Potency [1] | Potency [2] | max response [3] 1.58% and -10.1% | Potency [10] | Potency [4] | Potency [5] | Potency [7]
active: Potency [9] 21.9 µM | Potency [8] 21.9 µM

Cc1cc(OCCOCC[N+](C)(C)Cc2ccccc2)ccc1C(C)(C)CC(C)(C)C
active: Potency [1] 19.4 µM and 19 µM | Potency [2] 21.7 µM and 23.9 µM | Potency [3] 9.71 µM and 6.01 µM | Potency [9] 21.7 µM and 23.9 µM | Potency [10] 19.4 µM and 15.1 µM | Potency [4] 13.7 µM and 9.52 µM | Potency [5] 17.3 µM and 10.7 µM | Potency [6] 13.7 µM and 8.49 µM | Potency [8] 21.7 µM and 23.9 µM

c1cc(C(c2ccc(OCC3CO3)cc2)C(c2ccc(OCC3CO3)cc2)c2ccc(OCC3CO3)cc2)ccc1OCC1CO1 (stereo not drawn)
inactive: Potency [1] | Potency [2] | max response [3] -1.63% | Potency [9] | Potency [4] | Potency [5] | Potency [7] | Potency [8]

CCOc1ccc2c(c1)C(C)=CC(C)(C)N2
inactive: Potency [1] | Potency [2] | max response [3] -10.3% and 3.02% | Potency [9] | Potency [10] | Potency [5] | Potency [6] | Potency [7] | Potency [8]

c1ccc2cc3c(ccc4ccccc43)cc2c1
inactive: Potency [1] | Potency [2] | max response [3] 0.679% | Potency [9] | Potency [4] | Potency [5] | Potency [7] | Potency [8]
21.9 µM (active) and inactive: Potency [6]

CC1=C(C=O)C(C)(C)CC=C1
inactive: Potency [1] | Potency [2] | max response [3] -1.02% | Potency [9] | Potency [10] | Potency [5] | Potency [7] | Potency [8]

CCCCOCCOC(=O)c1ccccc1C(=O)OCCOCCCC
inactive: Potency [1] | Potency [2] | max response [3] -18.4% | Potency [9] | Potency [4] | Potency [5] | Potency [6] | Potency [7] | Potency [8]

NNCCc1ccccc1
inactive: Potency [1] | Potency [2] | max response [3] -29.6% and 3.04% | Potency [9] | Potency [10] | Potency [5] | Potency [7] | Potency [8]

CC[C@H]1CN2CCc3cc(OC)c(OC)cc3[C@@H]2C[C@@H]1C[C@H]1NCCc2cc(OC)c(OC)cc21
inactive: Potency [2] | Potency [9] | Potency [10] | Potency [7]
active: Potency [1] 24.6 nM and 75.6 nM | Potency [3] 13.9 nM and 42.5 nM | Potency [5] 49.2 µM and 26.8 µM | Potency [6] 49.2 µM and 16.9 µM

O=C(O)c1cn(-c2ccc(F)cc2)c2cc(N3CCNCC3)c(F)cc2c1=O
inactive: Potency [1] | Potency [2] | max response [3] 4.85% and 19.5% | Potency [9] | Potency [10] | Potency [4] | Potency [5] | Potency [7] | Potency [8]

COc1ccc(COC(C)=O)cc1
inactive: Potency [1] | Potency [2] | max response [3] 5.85% | Potency [9] | Potency [10] | Potency [5] | Potency [6] | Potency [7] | Potency [8]

Cc1cccc(O)c1C
inactive: Potency [1] | Potency [2] | max response [3] -0.0816% and -5.42% | Potency [9] | Potency [10] | Potency [4] | Potency [5] | Potency [7] | Potency [8]

CCCCN(CCO)CCCC
inactive: Potency [1] | Potency [2] | max response [3] 2.9% | Potency [9] | Potency [10] | Potency [5] | Potency [7] | Potency [8]

Nc1nc(=S)c2[nH]cnc2[nH]1
inactive: Potency [1] | Potency [2] | Potency [9] | Potency [10] | Potency [5] | Potency [6] | Potency [7] | Potency [8]
active: Potency [3] 21.3 µM and 19.5 µM and 26.8 µM

CCN(CC)c1ccc2c(C)cc(=O)oc2c1
inactive: Potency [2] | Potency [9] | Potency [10] | Potency [4] | Potency [5] | Potency [7] | Potency [8]
active: Potency [1] 39.2 µM | Potency [3] 39.2 µM

Nc1cc(S(=O)(=O)O)cc2cc(S(=O)(=O)O)cc(O)c12
inactive: Potency [1] | Potency [2] | max response [3] -12.9% | Potency [9] | Potency [4] | Potency [5] | Potency [6] | Potency [7] | Potency [8]

CCn1c2ccccc2c2cc(N)ccc21
inactive: Potency [1] | Potency [2] | max response [3] -18.5% and -3.18% and -13.8% | Potency [9] | Potency [4] | Potency [5] | Potency [6] | Potency [7] | Potency [8]

CCN(CC)C(=O)Nc1ccc(OCC(O)CNC(C)(C)C)c(C(C)=O)c1 (stereo not drawn)
inactive: Potency [1] | Potency [2] | max response [3] 1.66% | Potency [9] | Potency [10] | Potency [5] | Potency [7] | Potency [8]

c1ccc2c(c1)CCCC2C1=NCCN1 (stereo not drawn)
inactive: Potency [1] | Potency [2] | max response [3] 3.27% | Potency [9] | Potency [10] | Potency [4] | Potency [5] | Potency [7] | Potency [8]

O=C(O)c1cccc(C(=O)O)c1
inactive: Potency [1] | Potency [2] | max response [3] 5.05% and -3.16% | Potency [9] | Potency [10] | Potency [4] | Potency [5] | Potency [7] | Potency [8]
